# Measurements taken from PubChem BioAssay AID1487 (National Center for Advancing Translational Sciences (NCATS), 2009).
# In all, about 200,000 compounds went through this assay and about 25 (0.01%) were called active. Another 23% or so got no clear call; they are omitted. Shown is part of a subset that was picked to be rich in actives. Values without a mark were called inactive. Calls come from the whole dose curve; as a rule, active = well fitted inhibition curve with a large enough effect in the signal ratio, with a control signal flat (not every such curve was filed as active); inconclusive = small, poorly fitted or top-dose-only effect, or effect the other way, or a change in a side signal; inactive = flat fitted curve, though single readings scatter; the % refers to the signal ratio.
# Test: qHTS Assay for Modulators of Lamin A Splicing
# Settings: HeLa LMNA splicing GFP/RFP minigene ratio, 48 h; series mostly up to 46 µM; ratio change, negative = inhibition: at the top concentration
# Source text: NCGC Assay Overview: Hutchinson-Gilford Progeria Syndrome (HGPS) is a pediatric premature aging disease caused by a spontaneous mutation in the lamin A/C (LMNA) gene. The mutation activates a cryptic splice site in the LMNA pre-mRNA which results in production of a pre-lamin A protein that cannot be processed properly. The mutant protein accumulates in the nucleus and negatively affects numerous cellular functions. Correction of the splicing defect in HGPS patient cells using a targeted oligonucleotide (exo11) leads to reversal of the cellular disease phenotypes. To identify small molecule modulators of aberrant LMNA splicing, a homogenous assay was constructed in HeLa cells that used a GFP containing minigene to report on correction of aberrant splicing in lamin A and a RFP (DsRed2) to report on cell viability, uniformity and nonspecific effects on the assay signal. This assay was adapted to laser-scanning microplate cytometry (Acumen, TTP Labtech) where miniaturization of the assay to a 1,536-well plate format was possible. References: Bowen, W. P.; Wylie, P. G. Application of Laser-Scanning Fluorescence Microplate Cytometry in High Content Screening. Assay Drug Dev Technol 2006;4:209-221. Scaffidi P, Misteli T. Reversal of the cellular phenotype in the premature aging disease Hutchinson-Gilford progeria syndrome. Nat.
# NCGC Assay Protocol Summary: Reagents/Controls: Stable clones expressing DsRed2 and lamin A-EGFP were generated by Cell and Molecular Technologies in S3 HeLa cells. HeLa cells were prepared for the assay when they were 70-90% confluent. The cells were counted and resuspended in Opti-MEM I (no phenol red; Gibco), 2% FBS, 1% penicillin/ streptomycin (Gibco) at concentration of 120 cells/uL concentration. The suspension was passed through a Falcon basket filter with pore size 40um (Beckton Dickson). Control titrations: column […] 1536-well plate contained a sixteen point titration (1:2 dilutions) in duplicate of ancitabine (Sigma: A8598) beginning at 40 uM final concentration. Column 2 contained a sixteen point titration (1:2 dilutions) of cycloheximide beginning at 1.4 mM final concentration. Column 3 contained ancitabine at 40 uM and column 4 contained was the vehicle control (0.5% DMSO final concentration). Assay Steps: 5 uL of HeLa cells were plated in Aurora LoBase black clear bottom (cyclic-olefin polymer) 1536-well plates at a final density of 600 cells/well. Controls and library compounds were added with a 1536-well pin array using the Kalypsys pin-tool. The plates were then incubated for 48 hrs in a cell-culture incubator (37 °C; 5% CO2, 98% humidity). Following incubation the plates were read on the Acumen Explorer using the 488 nm laser. Data was collected on objects between 10 and 100 um in size. Cell objects were defined by a 15 um width x 10 um depth filter. The ratio of the total object intensity in PMT1 (500-530 nm emission; GFP) over PMT3 (575-640 nm emission; RFP) was calculated for analysis. Keywords: NIH Roadmap, MLSCN, MLI, MLSMR, qHTS, NCGC, lamin A, Progeria, RNA splicing.
# % is set by controls: 0 for no effect and ±100 for the full control effect; potency is the fitted concentration of half-maximal effect.
Structure (SMILES),"ratio change, negative = inhibition",Potency
C/C(CC(=O)Nc1ccc(C)cc1C)=N\NC(=O)C(C)C,0.278%,
Cc1cccc(NC(=O)c2ccc3nc(C(C)C)oc3c2)c1C,1.86%,
CCN(Cc1ccccc1)S(=O)(=O)c1ccc2c(c1)CCCN2C(C)=O,-0.194%,
CCc1ccc(C2C(C(=O)Nc3ccccc3)=C(C)Nc3c(C(=O)Nc4ccc(C)cc4)cnn32)cc1 (centres undefined),-11.7%,
CC(C)CCNC(=O)CSc1nc2ccccc2nc1Cc1ccc(Cl)cc1,-3.3%,
Cc1c(CCOC(=O)c2cc([N+](=O)[O-])ccc2Cl)sc[n+]1CCCCS(=O)(=O)[O-],11.9%,
Cc1ccc([N+](=O)[O-])c(OCCCNCC(C)O)c1 (centres undefined),-18.3%,
CCOc1ccc(NC(=O)C(CC(C)C)N2Cc3ccccc3C2=O)cc1 (centres undefined),-8.38%,
CCCNC(=O)CCC(=O)N1Cc2ccccc2Oc2ncccc21,8.53%,
CC(C)C(=O)Nc1ccc2oc(=O)ccc2c1,7.65%,
Cc1cc(C)cc(OCC(=O)O/N=C(\N)Cc2ccc([N+](=O)[O-])cc2)c1,-7.35%,
CCOC(=O)c1c(-c2cccc(C)c2)csc1NC(=O)c1c(-c2ccccc2)noc1C,,0.631 µM (active)
Cc1cccc(OCCC(=O)Nc2cc(S(=O)(=O)N3CCCCC3)ccc2N2CCOCC2)c1,6.84%,
Cc1nc(N2CCCCC2)sc1C=O,-9.95%,
CCOC(=O)Cn1c(=O)n(-c2ccccc2OC)c2nc(-c3cccc(F)c3)nc(C(N)=O)c21,-9.35%,
COc1ccccc1CN(C)c1nnnn1-c1ccccc1,-21.9%,
CCOC(=O)c1c(-c2cccc(N)c2)cn2ccccc12,7.28%,
Cc1ccc(NC(=O)CNCc2ccccn2)cc1S(=O)(=O)N(C)C,-1.55%,
CN(C)S(=O)(=O)c1ccc(NC(=O)COC(=O)Cn2[nH]c(=O)c3ccccc3c2=O)cc1,5.82%,
O=C(CNC(=O)c1cc(=O)[nH]c2ccccc12)Nc1ccc(F)c(F)c1,3.5% [at 9.22 µM],
CN(C(=O)CSc1nncc2ccccc12)C1CCCCC1,-27.8%,
CC1(C)OC(=O)C(=CSc2ccc(C(C)(C)C)cc2)C(=O)O1,-8.64%,
CC(=O)Nc1cccc(NC(=O)c2c(-c3ccccc3)noc2C)c1,-4.51% [at 46.1 µM],
CN(C)S(=O)(=O)N1CCN(c2ccc([N+](=O)[O-])cc2)CC1,10.9% [at 9.22 µM],
COc1c(C=O)c(CCN(C)C(=O)c2ccc(F)cc2)cc2c1OCO2,23%,
Cc1nnc(SCC(=O)NNC(=O)c2ccc(Cl)cc2)n1CC1CCCO1 (centres undefined),-6.72%,
COc1ccc(C2=NN(C(=O)CCC(=O)O)C(c3cccs3)C2)cc1OC (centres undefined),4.17%,
O=C(Cc1ccc(Cl)cc1)NCc1nc(-c2ccccc2)no1,13.3%,
CCN(CC)c1nn2c(=O)c(C(=O)NCCc3ccccc3)cnc2s1,2.29%,
